Assay [1] in a line: viability loss with induced miR-34 in A549 – imaging, A549 dox-inducible miR-34, nuclei and caspase counts, primary screen (AID 1347080;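 active = compounds whose cell count with miR-34 switched on is under 0.7 times the count with it off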; note: test concentration not given here). The conditions noted are these: A549 miR-34 inducible, Hoechst nuclei count, 48 h.
Assay [2] is described as follows: MELAS cybrid and Rieske KO viability enhancers – cell-based, MELAS cybrids, Rieske KO mouse fibroblasts, CellTiter-Glo, primary screen (AID 1508586;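 active = mean z-score across replicates of 1.96 or higher in either the MELAS or the Rieske mutant cell line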;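 note: test concentration not given here; z relative to plate mean and SD of compound and empty wells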). The following applies: low glucose.
A short description of assay [3]: galactose survival enhancers in mitochondrial complex I cybrids – cell-based, galactose medium, ATP luminescence, primary screen (AID 1645843).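 Note: positive z means more ATP and so rescue of galactose-driven cybrid death.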 The conditions noted are these: complex I mutant cybrid cells, 72 h, stronger effect = higher value.
The mark [4] stands for this setting: stronger effect = lower value, cell number ratio, induced over uninduced.
Where [5] appears, read: measured here: relative caspase fold change +Dox/-Dox.
The mark [6] stands for this setting: measured here: total cells with miR-34 induction, stronger effect = lower value.
Where [7] appears, read: measured here: total cells without miR-34 induction.
The mark [8] stands for this setting: MELAS cybrid survival, CellTiter-Glo 48 h, stronger effect = higher value.
Setting [9] is: Rieske KO mouse fibroblast survival, CellTiter-Glo 72 h.

The source made the active and inactive calls.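 Rule for the calls, unless noted: active = z-score of at least 1.8 in each of two replicates, scored against plate mean and spread of sample wells; inactive = the rest.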

This passage reports fold change, cell count and z-score results from PubChem BioAssay.

For `Cc1nsc(NC(=O)NC2CCc3ccccc3C2)n1` (stereo unspecified), the fold change in assay [1] (setting [4]) is 0.899 (inactive); in assay [1] (setting [5]) it was 1. The cell count is 3190 in assay [1] (setting [6]) and 3550 in assay [1] (setting [7]). Besides, the z-score in assay [2] (setting [8]) was -0.269 (inactive); in assay [2] (setting [9]) it was -0.339; in assay [3] it was 1.48 (inactive).
As to `COc1ccc(CCC(=O)O)cc1OC`, the fold change was 0.922 (inactive) in assay [1] (setting [4]) and 0.518 in assay [1] (setting [5]). Also, the results for the cell count in assay [1] (setting [6]) and in assay [1] (setting [7]) were 8510 and 9240, respectively. The z-score in assay [2] (setting [8]) is -0.767 (inactive); in assay [2] (setting [9]) it was -0.44; in assay [3], -0.02 (inactive).
`Cc1cccc(C)c1OCC(=O)O`: the fold change is 0.919 (inactive) in assay [1] (setting [4]) and 0.272 in assay [1] (setting [5]). Further, the cell count in assay [1] (setting [6]) came to 8740; in assay [1] (setting [7]) it was 9510. Also, the z-score in assay [2] (setting [8]) was 0.26 (inactive); in assay [2] (setting [9]), 0.0496; in assay [3], 0.75 (inactive).
As to `O=C(O)CCCCc1ccccc1`, the fold change was 0.916 (inactive) in assay [1] (setting [4]) and 0.396 in assay [1] (setting [5]). Moreover, the cell count amounted to 9010 in assay [1] (setting [6]) and 9830 in assay [1] (setting [7]). Also, the z-score in assay [2] (setting [8]) was 0.335 (inactive); in assay [2] (setting [9]), -0.289; in assay [3], 0.82 (inactive).
Take `CN(C)Cc1cn(CC2CCN(C(=O)c3ccc4c(c3)OCO4)CC2)nn1`: the fold change in assay [1] (setting [4]) was 0.896 (inactive); in assay [1] (setting [5]), 1.18. The cell count was 9300 in assay [1] (setting [6]) and 10400 in assay [1] (setting [7]). Moreover, the z-score in assay [2] (setting [8]) was -0.121 (inactive); in assay [2] (setting [9]), -0.477; in assay [3] it was -0.48 (inactive).
`Cc1nc(NC(=O)NCc2cccc(C(F)(F)F)c2)nn1C`: the fold change in assay [1] (setting [4]) is 0.922 (inactive); in assay [1] (setting [5]), 1.12. Also, the figures for the cell count in assay [1] (setting [6]) and in assay [1] (setting [7]) were 9110 and 9880, respectively. Further, the z-score is 0.0413 (inactive) in assay [2] (setting [8]), 1.4 in assay [2] (setting [9]) and 0.45 (inactive) in assay [3].
As for `COc1ccc(-c2oc3ncnc(NCCO)c3c2-c2ccc(OC)cc2)cc1`, the fold change was 0.89 (inactive) in assay [1] (setting [4]) and 0.844 in assay [1] (setting [5]). The cell count in assay [1] (setting [6]) is 5740; in assay [1] (setting [7]), 6450. Besides, the z-score is 1.03 in assay [2] (setting [8]), 11.9 in assay [2] (setting [9]) and -1.77 (inactive) in assay [3].
On to `CCN(CC)C(=O)c1c(NC(=O)c2cccs2)sc2c1CCCC2`, for which the fold change in assay [1] (setting [4]) is 1.02 (inactive); in assay [1] (setting [5]) it was 0.802. The cell count is 1650 in assay [1] (setting [6]) and 1620 in assay [1] (setting [7]). The z-score in assay [2] (setting [8]) was 0.194 (inactive); in assay [2] (setting [9]), 0.0357; in assay [3] it was -0.49 (inactive).
